From PubChem BioAssay AID1159580 (chemical genetic matrix, 2015)
Screen size: about 5,500 compounds; about 2,000 (36%) were called active. About 18% were inconclusive and are not listed. No stated cut-off is given here; in the data, active means normalized growth mostly below about 0.91 (no sharp cut-off); inconclusive means no clear call, values can overlap the other calls; inactive means mostly above about 0.92. The list shows a part of the results.

Assay: chemical genetic growth profiling, strain panel (AID 1159580);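 further: tested at 20 µM; growth read once vehicle control cultures reached saturation at 30 °C; 1 = growth at the plate median or of vehicle wells; lower values mean less growth of the strain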
Conditions: growth OD

Measured: normalized growth

CC(=O)N[C@@H](CCC(=O)O)C(=O)O
inactive: S. cerevisiae deletion strains, locus YJR075W, strain HOC1, active compounds read low 1 | S. cerevisiae deletion strains, locus YKL009W, strain mrt4, active compounds read low 1.06 | S. cerevisiae deletion strains, locus YKL068W, active compounds read low 0.995 | S. cerevisiae deletion strains, locus YKL085W, strain MDH1 (second series), active compounds read low 1.01 | S. cerevisiae deletion strains, locus YKL085W, strain MDH1, active compounds read low 1.01 | S. cerevisiae deletion strains, locus YKL160W, strain elf1, active compounds read low 1.04 | S. cerevisiae deletion strains, locus YKL190W, strain CNB1, active compounds read low 1.01 | S. cerevisiae deletion strains, locus YKR001C, strain vps1, active compounds read low 1.01 | S. cerevisiae deletion strains, locus YKR026C, strain gcn3, active compounds read low 1.01 | S. cerevisiae deletion strains, locus YKR091W, strain srl3, active compounds read low 1.02 | S. cerevisiae deletion strains, locus YLL001W, strain dnm1, active compounds read low 0.996 | S. cerevisiae deletion strains, locus YLL026W, active compounds read low 1.01 | S. cerevisiae deletion strains, locus YLL041C, strain sdh2, active compounds read low 1.03 | S. cerevisiae deletion strains, locus YLR027C, strain aat2, active compounds read low 1.02 | S. cerevisiae deletion strains, locus YLR039C, strain RIC1, active compounds read low 1.02 | S. cerevisiae deletion strains, locus YLR058C, strain SHM2, active compounds read low 0.999 | S. cerevisiae deletion strains, locus YLR102C, strain apc9, active compounds read low 1.01 | S. cerevisiae deletion strains, locus YLR113W, strain HOG1, active compounds read low 0.999 | S. cerevisiae deletion strains, locus YLR221C, strain rsa3, active compounds read low 1 | S. cerevisiae deletion strains, locus YLR258W, strain gsy2, active compounds read low 1.03 | S. cerevisiae deletion strains, locus YLR262C, strain YPT6 (second series), active compounds read low 1.03 | S. cerevisiae deletion strains, locus YLR262C, strain YPT6, active compounds read low 0.998 | S. cerevisiae deletion strains, locus YLR268W, strain sec22, active compounds read low 1.06 | S. cerevisiae deletion strains, locus YLR320W, strain mms22, active compounds read low 1.01 | S. cerevisiae deletion strains, locus YLR330W, strain CHS5, active compounds read low 1.01 | S. cerevisiae deletion strains, locus YLR342W, strain FKS1 (second series), active compounds read low 1.05 | S. cerevisiae deletion strains, locus YLR342W, strain FKS1, active compounds read low 1.01 | S. cerevisiae deletion strains, locus YLR357W, strain rsc2, active compounds read low 0.997 | S. cerevisiae deletion strains, locus YLR370C, strain arc18, active compounds read low 1.02 | S. cerevisiae deletion strains, locus YLR371W, strain rom2, active compounds read low 1 | S. cerevisiae deletion strains, locus YLR384C, strain iki3, active compounds read low 1.01 | S. cerevisiae deletion strains, locus YLR418C, strain cdc73, active compounds read low 1.01 | S. cerevisiae deletion strains, locus YML016C, strain PPZ1, active compounds read low 1 | S. cerevisiae deletion strains, locus YML032C, strain rad52, active compounds read low 1.03 | S. cerevisiae deletion strains, locus YML120C, strain ndi1, active compounds read low 1.01 | S. cerevisiae deletion strains, locus YML124C, strain tub3, active compounds read low 1.01 | S. cerevisiae deletion strains, locus YMR058W, strain fet3, active compounds read low 1.02 | S. cerevisiae deletion strains, locus YMR078C, strain ctf18, active compounds read low 1.01 | S. cerevisiae deletion strains, locus YMR125W, strain sto1, active compounds read low 1.01 | S. cerevisiae deletion strains, locus YMR129W, active compounds read low 1.01 | S. cerevisiae deletion strains, locus YMR205C, strain PFK2, active compounds read low 1.01 | S. cerevisiae deletion strains, locus YMR223W, strain ubp8, active compounds read low 1 | S. cerevisiae deletion strains, locus YMR231W, strain pep5, active compounds read low 1.02 | S. cerevisiae deletion strains, locus YMR263W, strain SAP30, active compounds read low 1.01 | S. cerevisiae deletion strains, locus YMR307W, strain GAS1, active compounds read low 1.04 | S. cerevisiae deletion strains, locus YNL067W, strain RPL9B, active compounds read low 1.01 | S. cerevisiae deletion strains, locus YNL071W, strain lat1, active compounds read low 1.02 | S. cerevisiae deletion strains, locus YNL153C, strain GIM3, active compounds read low 1.01 | S. cerevisiae deletion strains, locus YNL183C, strain NPR1, active compounds read low 0.907 | S. cerevisiae deletion strains, locus YNL209W, strain ssb2, active compounds read low 1.03 | S. cerevisiae deletion strains, locus YNL233W, strain BNI4, active compounds read low 1.01 | S. cerevisiae deletion strains, locus YNL248C, strain rpa49, active compounds read low 1.02 | S. cerevisiae deletion strains, locus YNL250W, strain rad50, active compounds read low 1 | S. cerevisiae deletion strains, locus YNL271C, strain bni1, active compounds read low 1.02 | S. cerevisiae deletion strains, locus YNL298W, strain CLA4, active compounds read low 1.01 | S. cerevisiae deletion strains, locus YNL307C, strain MCK1, active compounds read low 1.02 | S. cerevisiae deletion strains, locus YNL322C, strain KRE1 (second series), active compounds read low 1.01 | S. cerevisiae deletion strains, locus YNR049C, strain mso1, active compounds read low 1.02 | S. cerevisiae deletion strains, locus YNR052C, strain pop2, active compounds read low 1.02 | S. cerevisiae deletion strains, locus YOL006C, strain TOP1, active compounds read low 1.06 | S. cerevisiae deletion strains, locus YOL012C, strain htz1 0.888 | S. cerevisiae deletion strains, locus YOL147C, strain pex11, active compounds read low 1.01 | S. cerevisiae deletion strains, locus YOR001W, strain rrp6, active compounds read low 0.988 | S. cerevisiae deletion strains, locus YOR061W, strain CKA2, active compounds read low 1.01 | S. cerevisiae deletion strains, locus YOR069W, strain VPS5, active compounds read low 1.01 | S. cerevisiae deletion strains, locus YOR070C, strain gyp1, active compounds read low 1.03 | S. cerevisiae deletion strains, locus YOR080W, strain dia2, active compounds read low 1.04 | S. cerevisiae deletion strains, locus YOR083W, strain WHI5, active compounds read low 1.03 | S. cerevisiae deletion strains, locus YOR106W, strain vam3, active compounds read low 1.03 | S. cerevisiae deletion strains, locus YOR136W, strain idh2, active compounds read low 0.993 | S. cerevisiae deletion strains, locus YOR144C, strain elg1, active compounds read low 1.01 | S. cerevisiae deletion strains, locus YOR184W, strain ser1, active compounds read low 1.02 | S. cerevisiae deletion strains, locus YOR231W, strain MKK1, active compounds read low 0.973 | S. cerevisiae deletion strains, locus YOR265W, strain rbl2, active compounds read low 1.01 | S. cerevisiae deletion strains, locus YOR270C, strain vph1, active compounds read low 1.11 | S. cerevisiae deletion strains, locus YOR290C, strain snf2, active compounds read low 1.05 | S. cerevisiae deletion strains, locus YOR316C, strain cot1, active compounds read low 1 | S. cerevisiae deletion strains, locus YPL051W, strain arl3, active compounds read low 1.03 | S. cerevisiae deletion strains, locus YPL055C, strain LGE1, active compounds read low 0.977 | S. cerevisiae deletion strains, locus YPL078C, strain atp4, active compounds read low 1.03 | S. cerevisiae deletion strains, locus YPL106C, strain sse1, active compounds read low 1.02 | S. cerevisiae deletion strains, locus YPL240C, strain hsp82, active compounds read low 1.03 | S. cerevisiae deletion strains, locus YPL256C, strain CLN2, active compounds read low 0.956 | S. cerevisiae deletion strains, locus YPR119W, strain clb2, active compounds read low 1 | S. cerevisiae deletion strains, locus YPR141C, strain kar3, active compounds read low 1.01 | S. cerevisiae deletion strains, locus YPR163C, strain tif3, active compounds read low 1.01 | S. cerevisiae deletion strains, locus YPR167C, strain met16, active compounds read low 1 | S. cerevisiae deletion strains, strain wtn01, active compounds read low 1.02 | S. cerevisiae strains, strain wild type, active compounds read low 1.01
